L3MBTL1 inh – inhibitors of human L3MBTL1; Q9Y468; AlphaScreen L3MBTL1–H3K9me1 peptide binding; Potency, µM (titrated, usually from 57.1 µM), without a hit: at the highest dose activity, negative = inhibition, hits mostly inhibitors; 0.66% of 230,000 active; further: on the % scale 0 is the no-effect control and ±100 the full control effect; nearly all actives have a fitted effect of over 60% in size
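Read-out is AlphaScreen signal from streptavidin donor and nickel chelate acceptor beads (10 ug/mL final each) bridging L3MBTL1 (50 nM) and biotinylated K9-monomethylated H3(1-15) peptide (75 nM), after 30 min compound exposure at room temperature.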
HP1b chromo inh – HP1-beta chromodomain-methylated histone interaction inhibition; Potency, µM (doses to about 114 µM), inactives show at the highest dose activity change, negative = inhibition, usual class: inhibitors; AID 540317; AlphaScreen HP1-beta / biotin-H3K9me3 peptide binding; P83916; 0.56% of 390,000 active; further: nearly all actives have a fitted effect of over 70% in size
Target sequence (P83916 whole entry, looked up): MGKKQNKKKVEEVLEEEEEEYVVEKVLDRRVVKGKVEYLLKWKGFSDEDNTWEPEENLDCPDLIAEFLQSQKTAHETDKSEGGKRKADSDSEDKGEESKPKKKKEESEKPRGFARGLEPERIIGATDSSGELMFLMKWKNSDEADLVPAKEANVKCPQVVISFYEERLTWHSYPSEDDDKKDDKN
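Compound inhibition of the preformed complex between 50 nM HP1-beta and 50 nM biotinylated H3K9me3 peptide was read by AlphaScreen. Buffer was PBS pH 7.4 with 0.01% Tween-20. Incubations ran 30 min at room temperature, with 10 ug/mL donor/acceptor beads.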
G9a block – blocks human histone lysine methyltransferase G9a; G9a H3K9 monomethylation, AlphaScreen, 2 h; Potency, µM (top dose mostly 102 µM), without a hit: at the highest dose activity, negative = inhibition, most hits filed as inhibitors; 8.8% of 350,000 active; AID 504332; further: on the % scale 0 is the no-effect control and ±100 the full control effect; nearly all actives have a fitted effect of over 75% in size
Target sequence (Q96KQ7 913-1193 limits assumed): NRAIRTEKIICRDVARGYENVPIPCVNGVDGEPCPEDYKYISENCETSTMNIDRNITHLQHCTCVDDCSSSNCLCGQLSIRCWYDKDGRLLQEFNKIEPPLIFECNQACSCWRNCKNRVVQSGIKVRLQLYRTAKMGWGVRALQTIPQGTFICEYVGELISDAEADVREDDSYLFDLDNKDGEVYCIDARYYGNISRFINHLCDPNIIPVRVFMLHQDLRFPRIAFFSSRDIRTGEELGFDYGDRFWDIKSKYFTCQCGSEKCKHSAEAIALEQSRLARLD
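Chemiluminescent proximity detection of H3K9 monomethylation, read after 10 min bead incubation in the dark. Reaction: 20 nM G9a, 500 nM biotin-H3K9 peptide, 20 uM SAM cofactor, 2 h, room temperature, following 15 min enzyme-compound preincubation.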
JMJD2A Tudor – blocks the human JMJD2A Tudor domain | AlphaScreen JMJD2A-Tudor / H3K4me3 peptide binding | Potency, µM (doses to about 114 µM), without a hit: top-dose activity change, negative = inhibition, most hits filed as inhibitors | 4.4% of 390,000 active | AID 504339; further: on the % scale 0 is the no-effect control and ±100 the full control effect; nearly all actives have a fitted effect of over 50% in size
BAZ2B block – BAZ2B (human) inhibition; Q9UIF8; AlphaScreen BAZ2B-H3K14Ac peptide displacement; Potency, µM (series often up to 114 µM), without a hit: top-dose activity change, negative = inhibition, hits mostly inhibitors; 4.4% of 360,000 active; AID 504333; further: on the % scale 0 is the no-effect control and ±100 the full control effect; nearly all actives have a fitted effect of over 60% in size
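Protein-peptide AlphaScreen: BAZ2B 50 nM, b-H3K14Ac 50 nM, 1x PBS pH 7.4 + 0.01% Tween-20. Preincubation 30 min RT; cpd 30 min RT (top 110 uM); beads 20 min RT, light-protected.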
Starred values were filed as active, the others as inactive; ? = inconclusive; . = not tested or not shown; [ ] = another dose, or the depositor's remark. This is a sample that favours compounds with a hit; in the whole collection about 11% have one here. The call rests on the fitted dose curve; in most records, active means well fitted inhibition curve with a large enough effect; inconclusive means small, poorly fitted or top-dose-only effect; inactive means no such curve, though single readings can be large or run the other way. Potency means the concentration at half of the fitted maximal effect.

SMILES	L3MBTL1 inh	HP1b chromo inh	G9a block	JMJD2A Tudor	BAZ2B block
Cc1cccc(C(=O)NCC(c2cccs2)N2CCOCC2)c1 (stereo unspecified)	-2.5%	17.9%	7.94µM*	-3.4%	9.5%
Cc1cc([N+](=O)[O-])cnc1Sc1nccn1C	7.2%	34.5%	17.6%[59 µM]	-9.2%	50.1µM*
Cc1c(C(=O)N2CCC(C(=O)Nc3ccc(F)c(Cl)c3)CC2)sc2nc[nH]c(=O)c12	.	29.5%[57 µM]	11.5%[59 µM]	1.3%	9.1%
O=C1C=CC(=O)c2c(O)c(N3CCN(CCO)CC3)c(Cl)c(O)c21	.	?	.	50.1µM*	.
Cc1cc(=O)[nH]c(N/N=C/c2cc(C)n(-c3ccccc3)c2C)n1	?	17.5%	?	?	-27.5%
O=C(C(Cl)Cl)N1CCN(Cc2ccccc2)CC1	-2.8%	29.6%	-5.9%	6.1%	-2.2%
CCCC(=O)Nc1nc(C)c(-c2csc(Nc3ccc(Cl)cc3)n2)s1	-7.3%	?	38.3%[0.501 µM]	?	28.2µM*
CCOC(=O)c1c(C)[nH]c(C(=O)COC(=O)COc2ccccc2C=O)c1C	-0.4%	-12.8%	-2.9%[59 µM]	44.7µM*	-36.3%
COC(=O)/C(=C(/F)SCC(C)=O)C(F)(F)F	.	.	15.8µM*	.	-29.6%
COc1ccc(C(=O)Nc2ccc(NC(=O)Cc3ccccc3)cn2)cc1	.	31.8%	11.2µM*	-10.3%	13.8%
c1ccc(SCCOCCN2CCc3ccccc3C2)cc1	9.3%	13.3%[57 µM]	-5.7%[59 µM]	-11.1%	-15.9%
COc1ccc(NC(=O)CSc2nccn2-c2ccccc2)c(OC)c1	-8.7%	-22.4%	?	-32.7%	?
COc1ccc(NC(=O)CSc2ccc3nc(-c4ccccc4)cn3n2)c(OC)c1	.	28.8%[57 µM]	?	-7.8%	4.1%
Cc1onc(-c2c(Cl)cccc2Cl)c1NC(=O)NNc1c(Cl)cncc1Cl	-0.9%	63.2%	2.6%	-14.1%	-0.4%
O=C(NCc1ccco1)c1ccc(Cn2c(SCc3ccc(F)cc3)nc3cccnc32)cc1	.	52.6%	-45.2%[59 µM]	-30.4%	?
CCOc1ccc(NC(=O)c2cc3cc(C)ccc3n2C)cc1	.	6.9%	5.6%[59 µM]	-12.6%	-0.4%
COC(=O)N/N=C/c1ccc(-c2ccc(C)c(Cl)c2)o1	-15.4%	-3.0%	-10.8%[59 µM]	-18.8%	1.8%
COc1ccccc1CNC(=O)c1c[nH]c2ccc(S(=O)(=O)Nc3cc(C)cc(C)c3)cc2c1=O	.	10.2%	-40.0%[59 µM]	-17.9%	-12.1%
O=C(COC(=O)CCc1ccccc1)NC1CCS(=O)(=O)C1 (stereo unspecified)	7.8%	12.6%	50.1µM*	-11.7%	-5.8%
O=C(Nc1ccc(Cl)cc1Cl)c1cc(S(=O)(=O)NCc2ccc3c(c2)OCO3)ccc1F	.	22.3%	6.4%[59 µM]	-19.0%	1.1%
CCC1(c2ccccc2)NC(=S)N(c2cccc(C)c2C)N1 (stereo unspecified)	5.8%	34.3%	31.6µM*	-2.4%	-24.0%
COc1ccc(CCNC(=O)C(C)n2nc(C)c3sc4ccccc4c3c2=O)c(OC)c1 (stereo unspecified)	.	-1.9%	?	?	-33.7%
C=C1CCN(C(CC(C)C)C(=O)NN2CCOCC2)S(=O)(=O)c2ccccc21 (stereo unspecified)	.	19.1%	.	4.8%	.
Cc1cc(C)n(-c2nc3ccccc3nc2N2CCN(c3cccc(C(F)(F)F)c3)CC2)n1	.	59.5%	95.4%[59 µM]	64.0%	74.1%
O=C(NC1CCCC1)C(c1cccnc1)N(C(=O)c1csnn1)c1ccc(F)cc1 (stereo unspecified)	.	19.2%	31.4%	-0.7%	25.0%
SMILES	L3MBTL1 inh	HP1b chromo inh	G9a block	JMJD2A Tudor	BAZ2B block
COc1cccc(C2=CC(c3ccccc3F)n3ncc(C(=O)Nc4ccc(C)cc4)c3N2)c1 (stereo unspecified)	.	0.6%	?	?	?
COc1ccc(OC)c(C2NC(=O)c3sc(=S)n(-c4ccccc4)c3N2)c1 (stereo unspecified)	?	14.2%	3.98µM*	-31.3%	?
COc1ccc(/C=N\Nc2ccc([N+](=O)[O-])cc2[N+](=O)[O-])c(C(=O)O)c1OC	-23.7%	?	25.1µM*	50.1µM*	-37.7%
Cc1ccc(Nc2nc(-c3ccc(O)c(O)c3)cs2)nc1	-6.6%	?	15.8µM*	31.6µM*	39.8µM*
N#CC1=C(N)C(C#N)(C#N)C(c2ccc[nH]2)C2CCCC=C12 (stereo unspecified)	-7.6%	6.5%	35.5µM*	-31.3%	-14.4%
CC(=O)c1cccc(NC(=O)CSc2nnc3ccc(-c4ccc(Cl)cc4)nn23)c1	.	45.3%	-3.1%[59 µM]	-7.5%	-13.9%
O=C1NC(=S)N/C1=C/c1cc([N+](=O)[O-])ccc1O	.	28.2%	11.2µM*	-18.7%	-31.5%
O=C(c1ccc(Cl)cc1Cl)N1CCC(c2nc3c(nnn3Cc3ccco3)c(=O)[nH]2)CC1	-5.8%	10.6%	44.7µM*	-10.4%	-6.6%
O=C(Nc1ccc(Cl)cc1)C(Cl)C(=O)c1ccccc1 (stereo unspecified)	.	1.9%	11.2µM*	-13.6%	-5.5%
CCCCNC(=O)CCn1c(=O)c2ccccc2n(CC(=O)Nc2ccccc2OCC)c1=O	6.3%	29.1%	6.7%[12.7 µM]	20.1%	5.9%
O=P(c1ccccc1)(c1ccccc1)c1nc(-c2ccc(Cl)cc2)oc1N1CCOCC1	-7.2%	-29.6%	?	?	44.7µM*
O=c1c2cc(N3CCOCC3)ccc2[nH]c(=S)n1Cc1ccco1	?	-50.9%	7.08µM*	50.1µM*	?
O=S(=O)(c1ccc(-n2cnnn2)cc1)N1CCN(c2cccc(C(F)(F)F)c2)CC1	.	20.0%	3.6%[59 µM]	-13.5%	3.0%
O=C(C1CCCN(C2CC(=O)N(c3ccc(F)cc3)C2=O)C1)N1CCCC1 (stereo unspecified)	.	28.3%	44.7µM*	31.6µM*	-9.2%
CN1CCN(c2ncc3c(n2)CCN(Cc2ccccc2Cl)C3)CC1	.	-10.4%	?	79.4µM*	?
O=C(Cn1c(=O)n(-c2cccc(C(F)(F)F)c2)c(=O)c2sccc21)NCC1CCCO1 (stereo unspecified)	.	8.8%	7.5%	39.8µM*	-0.8%
Nc1ccccc1SCc1ccccc1	.	57.6%	12.8%[59 µM]	-12.4%	10.6%
COc1cccc(NC(=S)N2CCN(c3ccccn3)CC2)c1	1.7%	8.0%	-1.0%	89.1µM*	-9.8%
c1ccc(OCc2nnc3sc(C4COc5ccccc5O4)nn23)cc1 (stereo unspecified)	.	15.8µM*	7.94µM*	50.1µM*	50.1µM*
Cn1ccnc1Sc1ccccc1[N+](=O)[O-]	.	40.0%	?	-1.4%	2.4%
Nc1nc(CN2CCN(c3ccccn3)CC2)nc(Nc2ccc(F)cc2)n1	.	22.2%	?	50.1µM*	50.1µM*
CCCCOc1ccc(-c2n[nH]c(=S)n2Cc2ccccc2)cc1	.	1.8%	20µM*	-22.4%	-0.7%
Oc1cc(Br)ccc1C=Nc1ccc(N2CCCCC2)cc1	-21.9%	61.0%	44.7µM*	-21.4%	?
Cc1ccc2c(c1)c(C)c(C)n2CC(O)CN1CCCCC1C (stereo unspecified)	.	-20.5%	?	?	-37.4%
O=C(CSc1nc2c([nH]c3ccccc32)c(=O)n1-c1ccccc1)N1CCc2ccccc21	.	14.8%[57 µM]	16.2%[59 µM]	1.3%	6.1%
Cc1nnc(SCc2cc(=O)oc3ccc4ccccc4c23)n1Cc1ccccc1	-3.1%	28.1%	35.5µM*	-30.3%	-1.7%
